Holding throughout (assay): NCI-60 one-dose screen, 48 h (100 = growth as untreated, 0 = no growth, -100 = all killed)
What all share (conditions): 10 µM unless noted

The subject of assay [1] is NCI-H23 lung.
In assay [2] the test system is NCI-H226 lung.
Assay [3] has as its system NCI-H322M lung.
In assay [4] the test system is HOP-62 NSCLC.
Assay [5] deals with NCI-H460 lung.
The test system of assay [6] is HOP-92 NSCLC.
The test system of assay [7] is NCI-H522 lung.
For assay [8], the system named is A549/ATCC NSCLC.
The subject of assay [9] is 786-0 renal.
Assay [10] deals with COLO 205 colon.

These results are taken from PubChem BioAssay (NCI).

This is part of a sample that, as a whole, favours compounds with a hit. Of some 83,000 tested, about 20% had one in any assay.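 A percent growth of 40 corresponds to 60% growth inhibition; 0 means no net growth; -100 means all cells died. Active threshold: below 10.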 Values without a mark were called inactive. Activity calls are given as the source filed them.

For `CCC(=O)NC(O)C(Cl)(Cl)C(C)Cl` (stereo not given), the growth in [1] was 96.3%; in [2] it was 95.7%; in assay [3] it was 99.6%; in assay [4], 102%; in assay [5] it was 109%; in assay [6], 88.1%. In addition, the growth in [7] was 102%; in [8], 97.5%; in assay [9] it was 101%; in assay [10] it was 114%.

For the compound `COc1cc(NC(C)CCCN)c2ncccc2c1Oc1ccc(Cl)cc1` (stereo not given), the growth in assay [1] is 87.4%; in assay [2], 75%; in [3], 64.5%; in [4], 77.7%; in assay [5] it was 83.8%; in assay [6] it was 43.4%. Besides, the growth in assay [7] was 87.9%; in [8], 87.9%; in [9], 67.3%; in assay [10] it was 6.98% (active).

Consider `CCOc1cccc(/C=N/NC(=O)Cc2ccc(Nc3ccnc(C(F)(F)F)c3)cc2)c1O`, for which the growth in assay [1] is 39%; in assay [2], -1.59% (active); in assay [3] it was 36.8%; in assay [4], 7.88% (active); in assay [5], 0.302% (active); in assay [6] it was 46.7%. For the same compound, the growth is 13.4% in [7], 47.3% in assay [8], 29% in [9] and 4.75% (active) in assay [10].

With `CCN(CC)CCCC(C)N/C(c1cccc(OC)c1)=c1\c(=O)[nH]n(-c2c3ccccc3nc3ccccc23)c(=O)\c1=C(/NC(C)CCCN(CC)CC)c1cccc(OC)c1` (stereo not given), the growth in [1] is -26.3% (active); in assay [2], -25.2% (active); in assay [3], -37.7% (active); in [4], -22.5% (active); in assay [5], -34.1% (active); in assay [6], -70% (active). The growth was -85.6% (active) in [7], -59.2% (active) in assay [8], 3.27% (active) in [9] and -90.1% (active) in assay [10].

`C=CCn1c(C)nc2cc(Nc3nc(N4CCOCC4)nc4nc[nH]c34)ccc21`: the growth in assay [1] was 106%; in assay [2], 88.6%; in assay [3], 88.3%; in assay [4], 67.8%; in assay [5], 94.1%; in assay [6] it was 4.17% (active). Further, the growth in assay [7] was 88.2%; in assay [8], 95.1%; in [9], 63.1%; in assay [10] it was 97.9%.

Take `O=C(NCCNC(=O)c1cc(S(=O)(=O)NCCc2ccccc2)c(O)c(O)c1O)c1cc(S(=O)(=O)NCCc2ccccc2)c(O)c(O)c1O`: the growth in assay [1] was 38.9%; in assay [2], 49.5%; in assay [3] it was 39.5%; in assay [4] it was 34.6%; in [5], 32.1%; in [6], 73.9%. For the same compound, the growth in assay [7] was 41.6%; in assay [8], 45.8%; in assay [9] it was 53.4%; in [10], 104%.

As for `C=C(CN1CC=CCC1)[C@@H]1CC[C@]2(C(=O)OC)CC[C@]3(C)[C@H](CC[C@@H]4[C@@]5(C)CC[C@H](OC(C)=O)C(C)(C)[C@@H]5CC[C@]43C)[C@@H]12`, the growth in [1] was 95.5%; in assay [2], 95.1%; in [3], 104%; in [4], 106%; in assay [5], 97.8%; in assay [6], 71.2%. Further, the growth is 84% in [7], 100% in [8], 109% in assay [9] and 77.6% in [10].

In the case of `O=C1c2ccccc2C(=O)c2c1oc1ccc3ccccc3c21`, the growth was 33.7% in [1]; 85.5% in assay [2]; 83.1% in [3]; 108% in [4]; 44.9% in [5]; 102% in assay [6]. Besides, the growth in assay [7] was 97.5%; in [8], 60.8%; in assay [9], 101%; in [10], 107%.

In the case of `Cn1c(=O)c2[nH]c(Cc3ccc4c(c3)OCO4)nc2n(C)c1=O`, the growth is 99.8% in assay [1]; 99.4% in assay [2]; 109% in assay [3]; 101% in [4]; 102% in assay [5]; 71.4% in [6]. Moreover, the growth in assay [7] is 103%; in [8], 97%; in assay [9], 111%; in assay [10] it was 109%.

Regarding `O=C(/C=C/c1ccccc1)C(Br)C(Br)c1ccccc1` (stereo not given), the growth in assay [1] was 29.4%; in [2], -36.8% (active); in assay [3], 100%; in assay [4] it was 12.5%; in assay [5], 89.8%; in assay [6] it was -18.9% (active). The growth in assay [7] is -78.3% (active); in assay [8], 47.2%; in assay [9], -80.2% (active); in [10], -74.2% (active).

Consider `COC(=O)C1(C)COP(=O)(NC23CC4CC(CC(C4)C2)C3)OC1` (stereo not given), for which the growth in [1] is 106%; in [2], 108%; in assay [3], 99%; in assay [4] it was 99%; in [5] it was 103%; in assay [6] it was 83.6%. Further, the growth was 89.5% in assay [7], 99.7% in assay [8], 102% in [9] and 103% in assay [10].

`Clc1ccc(Nc2ncnc3c2sc2ncccc23)cc1`: the growth was 3.68% (active) in assay [1]; 31.5% in [2]; 45.9% in assay [3]; 15.7% in assay [4]; 10.3% in [5]; 50.4% in assay [6]. In addition, the growth in [7] was 31.5%; in [8], 27.9%; in [9], 13.6%; in assay [10], 30.2%.

`NS(=O)(=O)c1ccc(N2N=C(c3ccc(Br)cc3)CC2c2cn(-c3ccccc3)nc2-c2ccc(Cl)cc2)cc1` (stereo not given): the growth in assay [1] is 88.3%; in assay [2], 103%; in [3], 92.5%; in assay [4] it was 98.2%; in assay [5] it was 81.6%; in assay [6] it was 157%. Moreover, the growth in assay [7] is 89.9%; in [8] it was 76.8%; in assay [9], 97.9%; in assay [10], 86.3%.
